This is an account of results in PubChem BioAssay (NCATS).

Activity calls are given as the source filed them. Calls follow the shape of the full dose curve.

The nature of the assay: Cell Proliferation Assay Versus the ED40515 IL2 Dependent ATL cell lines (AID 1053195). Particulars: ED40515 IL2-dependent ATL cells. From the text:
Adult T-cell leukemia (ATL) develops in individuals infected with human T-cell lymphotropic virus-1 (HTLV-1). Clinically, ATL is subclassified into four subtypes: smoldering, chronic, lymphomatous, and acute. Two autocrine loops (IL-2/IL-2Ralpha and IL-15/IL-15Ralpha) and one paracrine stimulation loop that involves IL-9 expression by ATL cells and IL-9Ralpha expression on monocytes are required to maintain viability and proliferation in the smoldering and chronic forms of the disease. These assays examined the differential response profiles for the MIPE library of approved and investigational drugs versus an IL2 dependent and independent matched ATL cell line, with the current submission examining the differential response profiles for drugs on an IL2 dependent matched ATL cell line.
Plate log growing ED40515 +IL2 cells: 1000cells/ well in 5uL phenol red free RPMI +5% FBS +1x p/s, Glutamine using 1536 well white griener tissue culture plates and multidrop cassette acoustic dispensing Columns 1 and 3 DMSO Columns 2 and 4, 9.2 uM Bortezomib Incubate 48 hours for celltiter glo 37C with 5%CO2 and 95% humidity with low evaporation lids Dispense 3 uL per well of cell titer glo with multidrop Incubate for 15 minutes at RT Read on VL/2 using Luminesence Wheel (Filter A)
Turning to `CNC(=O)c1ccc(N2C(=S)N(c3ccc(C#N)c(C(F)(F)F)c3)C(=O)C23CCC3)cc1F`, the Potency is 20.9 µM (active).

For `C[C@@H]1[C@@H](C(=O)C[C@H]2O[C@@H]3O[C@]4(C)CC[C@@H]5[C@H](C)CC[C@@H]([C@H]2C)[C@@]35OO4)O[C@@H]2O[C@]3(C)CC[C@H]4[C@H](C)CC[C@@H]1[C@@]24OO3`, the Potency is 0.0066 µM (active).

On to `Cn1cc(C2=C(c3cn(C4CCN(Cc5ccccn5)CC4)c4ccccc34)C(=O)NC2=O)c2ccccc21`, for which the Potency is 14.8 µM (active).

On to `CC(O)(CS(=O)(=O)c1ccc(F)cc1)C(=O)Nc1ccc(C#N)c(C(F)(F)F)c1` (stereo not given), for which the Potency was 14.8 µM (active).

Turning to `C[C@]12CCC(=O)C(O)=C1CC[C@@H]1[C@@H]2CC[C@]2(C)C(=O)CC[C@@H]12`, the Potency is 0.059 µM (active).

Regarding `CCCCC/C=C\C/C=C\C/C=C\C/C=C\CCCC(=O)NC1CC1`, the Potency was 16.6 µM (active).

As for `CN(C)CCN(C)CCc1ccc(Cl)c(Cl)c1`, the Potency is 16.6 µM (active).

For `O=C(O)C(=O)c1cn(Cc2ccccc2)c2ccc(-c3ccc(OC(F)(F)F)cc3)cc12`, the Potency is 20.9 µM (active).

With `COC1(CS(=O)c2ccccc2)CCN(CCc2c[nH]c3ccc(F)cc23)CC1` (stereo not given), the Potency was 23.5 µM (active).

`C[C@@H]1[C@@H](CC(C[C@H]2O[C@@H]3O[C@]4(C)CC[C@@H]5[C@H](C)CC[C@@H]([C@H]2C)[C@@]35OO4)C[S+](=O)([O-])c2ccc(COC(=O)N(C)C)cc2)O[C@@H]2O[C@]3(C)CC[C@H]4[C@H](C)CC[C@@H]1[C@@]24OO3` (stereo not given in full): the Potency is 0.0166 µM (active).

For the molecule `CC(C)n1c(C=C[C@H](O)C[C@H](O)CC(=O)O)c(-c2ccc(F)cc2)c2ccccc21`, the Potency was 0.209 µM (active).

For the molecule `Cc1cc(SCc2sc(-c3ccc(C(F)(F)F)c(F)c3)nc2C)ccc1OCC(=O)O`, the Potency was 18.7 µM (active).

For the molecule `CNC(=O)N1N=C(c2ccc(N)cc2)c2cc3c(cc2CC1C)OCO3` (stereo not given), the Potency is 14.8 µM (active).

As to `CC1=C2C[C@@H]3[C@@H](CC=C4C[C@@H](O)CC[C@@]43C)[C@@H]2CC[C@]12O[C@H]1C[C@H](C)CN[C@H]1[C@H]2C`, the Potency was 16.6 µM (active).

For `O=c1c(O)c(-c2ccc(O)c(O)c2)oc2cc(O)cc(O)c12`, the Potency is 16.6 µM (active).
